{"source": "PubChem BioAssay AID651955", "about": "(The Scripps Research Institute Molecular Screening Center, 2012)", "note": "The whole screen tested about 2,400 compounds, of which about 40 (2%) were called active. Cut-off read from the data, not from the text of the source: active = activation above about 37%; inactive = the rest. A selection follows.", "data": [{"target": "Trace amine-associated receptor 1 (Homo sapiens) (UniProt Q96RJ0)", "sequence (Q96RJ0 whole entry, looked up)": "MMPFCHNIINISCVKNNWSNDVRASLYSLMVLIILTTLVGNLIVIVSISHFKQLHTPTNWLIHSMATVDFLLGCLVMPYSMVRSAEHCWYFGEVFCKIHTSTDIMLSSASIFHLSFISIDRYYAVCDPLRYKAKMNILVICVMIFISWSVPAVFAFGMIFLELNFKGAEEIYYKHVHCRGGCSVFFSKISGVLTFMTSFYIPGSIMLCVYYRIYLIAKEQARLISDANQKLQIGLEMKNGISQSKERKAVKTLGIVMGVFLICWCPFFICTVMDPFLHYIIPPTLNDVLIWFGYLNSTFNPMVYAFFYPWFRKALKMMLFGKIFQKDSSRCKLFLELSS", "test": "TAAR1 activation by candidate antagonists – cell-based, fluorescence, counter-screen for TAAR1 antagonist project (AID 651955);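 note: CHO cells stably expressing TAAR1 with calcium dye readout; 0% = DMSO vehicle and 100% = full agonist response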", "settings": "hTAAR1 cell line, agonist mode, at 3 µM, active compounds read high", "values": [{"smiles": "COc1cc(/C=C2/C(=O)ON=C2C)ccc1OCc1ccccc1F", "activation": "18.6% (inactive)"}, {"smiles": "COc1ccc(CN(C)C(=O)c2cc(-c3ccc(C)cc3C)nc3ccccc23)c(OC)c1OC", "activation": "12.2% (inactive)"}, {"smiles": "Cc1cccc(C)c1NC(=O)CNC(=O)C1CCCC1", "activation": "6.49% (inactive)"}, {"smiles": "O=C(NCC1CCCO1)c1cc2c([nH]c3ccccc32)c(-c2ccc(F)cc2)n1", "note": "(configuration not stated)", "activation": "3.66% (inactive)"}, {"smiles": "COc1ccc(-c2cc(C(=O)N(C)Cc3ccccc3)c3ccccc3n2)cc1", "activation": "1.41% (inactive)"}, {"smiles": "Cc1nn(-c2ccccc2)c(C)c1NC(=O)COC(=O)c1cc(Cl)ccc1O", "activation": "10.5% (inactive)"}, {"smiles": "O=C(NCCN1CCOCC1)c1ccccc1N1C(=O)[C@@H]2Cc3c([nH]c4ccccc34)C(c3cccc(Cl)c3)N2C1=O", "note": "(some centres not stated)", "activation": "5.75% (inactive)"}, {"smiles": "CCOc1ccc(NC(=O)N2CC=C(n3c(=O)[nH]c4ccccc43)CC2)cc1", "activation": "6.44% (inactive)"}, {"smiles": "CC(C)N(Cc1ccccc1)C(=O)COC(=O)c1ccccc1SCC(=O)N1CCCC1", "activation": "10.5% (inactive)"}, {"smiles": "COc1ccc(NC(=O)c2cc(-c3ccc(C)o3)nc3ccccc23)cc1", "activation": "6.61% (inactive)"}, {"smiles": "O=C(Oc1ccc(-c2nnco2)cc1)c1ccc(F)c(S(=O)(=O)N2CCOCC2)c1", "activation": "14.6% (inactive)"}, {"smiles": "Cc1cccc(NC(=O)c2ccc(COc3ccccc3[N+](=O)[O-])o2)n1", "activation": "1.12% (inactive)"}, {"smiles": "NNC(=O)CNC(c1ccccc1)c1cc(Cl)ccc1NC(=O)c1ccccc1", "note": "(configuration not stated)", "activation": "8.83% (inactive)"}, {"smiles": "COC(=O)C1=C(C)N(Cc2ccc(F)cc2)C(=S)NC1c1cccc(Cl)c1", "note": "(configuration not stated)", "activation": "3.48% (inactive)"}, {"smiles": "CC(=O)N1CCN(C(=O)c2cc(-c3ccc(Cl)s3)nc3ccccc23)CC1", "activation": "13% (inactive)"}, {"smiles": "COc1ccc(S(=O)(=O)N(CC(=O)NCc2ccco2)c2ccc(F)cc2)cc1", "activation": "7.31% (inactive)"}, {"smiles": "CC(=O)OCCN(CCCn1c(-c2ccncc2)nc2ccccc21)c1nc(-c2ccc(C)cc2)cs1", "activation": "2.91% (inactive)"}, {"smiles": "O=C(COC(=O)c1c2c(nc3ccccc13)CCCC2)c1ccc(Br)s1", "activation": "0.2% (inactive)"}, {"smiles": "CCCCNc1c(-c2cccc(Sc3ccc(OC)cc3)c2)nc2ccccn12", "activation": "6.5% (inactive)"}, {"smiles": "O=C(CCc1ccccc1)Nc1cccc(-c2nnc(-c3ccco3)o2)c1", "activation": "7.95% (inactive)"}, {"smiles": "Cc1ccc(NC(=O)c2ccc(CSc3ncnc4nc[nH]c34)cc2)c(C)c1", "activation": "3.79% (inactive)"}, {"smiles": "CCN1CCc2c(C#N)c(NCc3ccccc3)nc(NCCO)c2C1", "activation": "8.1% (inactive)"}, {"smiles": "C=CCC[C@@H](Cc1ccc(F)cc1)C(=O)O[C@H](CNC(=O)[C@H](CC=C)CC(=O)N(CCO)Cc1ccccc1)c1ccccc1", "activation": "2.53% (inactive)"}, {"smiles": "CCOC(=O)C1=C(NC(=S)NC(=O)c2ccccc2)c2ccccc2CC1(C)C", "activation": "31.1% (inactive)"}, {"smiles": "Oc1ccccc1N1CCN(c2ncnc3sc(-c4ccccc4)cc23)CC1", "activation": "2.9% (inactive)"}, {"smiles": "O=C(N/N=C/c1ccc(OC(=O)c2ccccc2Cl)cc1)c1ccc(O)cc1", "activation": "13.1% (inactive)"}, {"smiles": "Cc1cc(C(C)(C)C)oc1C(=O)N(CC(=O)NC1CCCC1)Cc1ccc(Cl)cc1", "activation": "34.2% (inactive)"}, {"smiles": "O=C(O)c1ccc(NC(=O)c2cn(-c3ccccc3)nc2-c2ccc(Cl)cc2)cc1", "activation": "-1.05% (inactive)"}, {"smiles": "COc1ccc(CCNC(=O)c2ccc(CS(=O)(=O)c3ccc(Br)cc3)o2)cc1OC", "activation": "12.3% (inactive)"}, {"smiles": "CCc1ccc2c(c1)NC(=O)C2(C)Cc1ccc(OC(F)(F)F)cc1", "note": "(configuration not stated)", "activation": "25.6% (inactive)"}, {"smiles": "O=C(CN1CCCSc2ccccc21)N1CCN(S(=O)(=O)c2cccc(F)c2)CC1", "activation": "6.06% (inactive)"}, {"smiles": "CCC(=O)Oc1cccc(C(=O)Nc2ccc(-c3nnc(-c4ccco4)o3)cc2)c1", "activation": "3.83% (inactive)"}]}]}
